Source: PubChem BioAssay (NCI)
The panel holds about 83,000 compounds, 20% with a hit somewhere; the sample as a whole holds those more often.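 Interpretation: 100, growth as untreated; towards 0, rising growth inhibition; 0, no net growth; 0 to -100, cell death. Compounds scoring below 10 were considered active.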 Active and inactive are the calls of the source.

tested on: TK-10 renal; assay: NCI-60 one-dose screen, 48 h (100 = growth as untreated, 0 = no growth, -100 = all killed); conditions: 10 µM unless noted
Method: Growth inhibition of the TK-10 human tumor cell line is measured as a screen for anti-cancer activity. Cells are grown in 96 well plates and exposed to the test compound for 48 hours. Compounds are tested at a single concentration, which is 10^-5 M for most compounds. The reported endpoint is percent growth (GI% or GIPRCNT), where numbers from 0 - 100% represent growth inhibition, and numbers from -100% - 0 represent cell death. For example, a value of 40 represents 60% growth inhibition. A value of 0 means no net growth occurred over the course of the experiment. A value of -40 indicates 40% of cells at the beginning of the experiment died by the end of the experiment. A value of -100 means all cells are dead at the end of the experiment.
NCI-60 Human Tumor Cell Lines Screen was performed using the standard one-dose NCI protocol, which is described in more detail at https://dtp.cancer.gov/discovery_development/nci-60/default.htm.
Compounds with GIPRCNT values below 10 were considered active. Activity score was based on GIPRCNT using the following formula: […]
Score is 0 for GIPRCNT values of 100 or above, 50 for GIPRCNT values of 0, and 100 for GIPRCNT values of -100.

**Q.** For `COc1ccc(-c2cncnc2N)cc1OC`, which growth is on record?
**A.** 111% (inactive)

**Q.** For `COc1ccccc1NC(=O)Nc1ccc(-c2nc3ccccc3o2)cc1`, which growth is on record?
**A.** 118% (inactive)

**Q.** With `COc1ccc(-n2ncn(CCCCCCn3cnn(-c4ccc(OC)cc4)c3=O)c2=O)cc1` as the molecule, how does the growth read?
**A.** 118% (inactive)

**Q.** `Cc1cc(-c2noc(C(F)(F)F)n2)ccc1N1CCN(c2cc(C(=O)N(C)C)no2)CC1` was tested. Which growth did it give?
**A.** 81.2% (inactive)

**Q.** For `Clc1ccc(/C=C/c2nc(Nc3ccc(Cl)cc3)c3ccccc3n2)cc1`, which growth is on record?
**A.** 121% (inactive)

**Q.** Which growth does the source give for `CC(=O)Nc1ccc(-c2cc3c(NCc4ccc(F)cc4)ncnc3s2)cc1` here?
**A.** 70.5% (inactive)

**Q.** How did the growth turn out when `Cc1cc(Cc2cc(C)cc(C(C)(C)C)c2O)c(O)c(C(C)(C)C)c1` was run?
**A.** 52.8% (inactive)

**Q.** Which growth does the source give for `CCCc1cc(=O)oc2c3c(c4c(c12)OC(C)(C)C=C4)O[C@@H](C)[C@H](C)C3=O` here?
**A.** 83.2% (inactive)

**Q.** For `O=c1[nH]nc(-c2ccc(Cl)cc2)cc1Cc1ccccc1`, which growth is on record?
**A.** 109% (inactive)

**Q.** For `c1ccc([P+](CCCc2n(Cc3ccc4ccccc4c3)c3ccccc3[n+]2Cc2ccc3ccccc3c2)(c2ccccc2)c2ccccc2)cc1`, which growth is on record?
**A.** 89.2% (inactive)

**Q.** For `O=C1NCC(=O)N(Cc2ccco2)[C@H]1Cc1ccccc1`, which growth is on record?
**A.** 85.5% (inactive)

**Q.** For `CC(=O)Nc1cccc(C2=CC(c3ccc(C)cc3)n3ncnc3N2)c1` (stereo not given), which growth is on record?
**A.** 110% (inactive)

**Q.** Which growth does the source give for `CC(C)(C)c1ccc(C(=O)Nc2sc3c(c2C(N)=O)CCC(=O)C3)cc1` here?
**A.** -33.9% (active)

**Q.** With `Nc1c(-c2nc3ccccc3c(=O)[nH]2)nnn1-c1ccc(Cl)cc1` as the molecule, how does the growth read?
**A.** 72.6% (inactive)

**Q.** For `O=C1CSC(c2ccccc2O)N1c1nnc(Cn2cnnc2)o1` (stereo not given), which growth is on record?
**A.** 145% (inactive)

**Q.** `COc1cc2c(c(OC)c1OC)C(=O)/C(=C/c1cc(C)c(O)c(C)c1)S2` was tested. Which growth did it give?
**A.** 59.2% (inactive)

**Q.** `COC(=O)CCCNC(=O)C(=O)c1c(O)c(O)c(C(C)C)c2cc(C)c(-c3c(C)cc4c(C(C)C)c(O)c(O)c(C(=O)C(=O)NCCCC(=O)OC)c4c3O)c(O)c12` was tested. Which growth did it give?
**A.** 7.48% (active)

**Q.** How did the growth turn out when `O=C(/C=C/C12c3ccccc3C(c3ccccc31)C1C(=O)N(c3ccccc3)C(=O)C12)c1ccc(Cl)cc1` (stereo not given) was run?
**A.** 42.8% (inactive)

**Q.** With `COc1cc2c(cc1OC)-c1ccc3cc4c(cc3c1N(CCCN(C)C)C2)OCO4` as the molecule, how does the growth read?
**A.** 46.6% (inactive)

**Q.** `O=[N+]([O-])c1ccccc1C(O)Cc1ccc2ccccc2n1` (stereo not given) was tested. Which growth did it give?
**A.** 148% (inactive)

**Q.** How did the growth turn out when `COc1ccc(OC)c(/C=C2\COc3ccc(O)c(O)c3C2=O)c1` was run?
**A.** 41.5% (inactive)

**Q.** How did the growth turn out when `Cl.Fc1c[c-]c(-c2ccccn2)c(F)c1.[Pt].c1ccc(P(c2ccccc2)C([PH+](c2ccccc2)c2ccccc2)[PH+](c2ccccc2)c2ccccc2)cc1` was run?
**A.** 24.3% (inactive)

**Q.** For `Cc1nc(C)c(-c2nn3c(-c4cccc(F)c4)nnc3s2)s1`, which growth is on record?
**A.** 77.6% (inactive)

**Q.** Which growth does the source give for `CCN1CCN(c2ccc(Nc3cc(-c4cccnc4Nc4c(Cl)c(OC)cc(OC)c4Cl)ncn3)cc2)CC1` here?
**A.** 68.1% (inactive)

**Q.** For `OCCCCc1nccc2c1[nH]c1ccccc12`, which growth is on record?
**A.** 67.9% (inactive)

**Q.** Which growth does the source give for `Cc1cnc(Nc2ccc(N3CCN(C)CC3)cc2)nc1Nc1ccc(Cl)c(NS(=O)(=O)C(C)(C)C)c1` here?
**A.** 0.435% (active)

**Q.** Which growth does the source give for `CCN(CC)S(=O)(=O)c1ccc(O)c(NC(=O)c2[nH]c(C)c(C(C)=O)c2CCc2ccc(Cl)cc2)c1` here?
**A.** 53.9% (inactive)

**Q.** For `CNC(=O)c1cc(Oc2ccc3nc(NC(=O)Nc4cc(C(F)(F)F)cc(C(F)(F)F)c4)sc3c2)ccn1`, which growth is on record?
**A.** -54.8% (active)

**Q.** With `CN(C)c1ccc(/C=C/c2c(F)cccc2F)cc1` as the molecule, how does the growth read?
**A.** 109% (inactive)

**Q.** With `O=C(/C=C/C12c3ccccc3C(c3ccccc31)C1C(=O)N(c3ccccc3)C(=O)C12)c1ccccc1` (stereo not given) as the molecule, how does the growth read?
**A.** 20.8% (inactive)

**Q.** How did the growth turn out when `CCCCN(Cc1ccc(C(=O)NO)cc1)C(=O)Nc1ccc(OCCCCCCCCCn2cc(CCCCC(=O)N[C@H](C(=O)N3C[C@H](O)C[C@H]3C(=O)NCc3ccc(-c4scnc4C)cc3)C(C)(C)C)nn2)cc1` was run?
**A.** 87.6% (inactive)

**Q.** For `CCCCCCNCc1cc(C(C)(C)C)cc(CNCCCCCC)c1O`, which growth is on record?
**A.** -80.4% (active)

**Q.** With `NC(=S)N/N=C/C(=O)O` as the molecule, how does the growth read?
**A.** 111% (inactive)

**Q.** For `CCCCCCCC/C=C/CCCCCCCC1=NCC[N+]1(CCO)CCO`, which growth is on record?
**A.** 41.2% (inactive)

**Q.** For `COc1ccccc1C(=O)NC(=S)Nc1ccc(-c2nc3ccccc3[nH]2)cc1`, which growth is on record?
**A.** 59.6% (inactive)

**Q.** How did the growth turn out when `Nc1ccc(S(=O)(=O)Nc2ccsc2-c2nc(-c3ccccc3)no2)cc1` was run?
**A.** 66.1% (inactive)

**Q.** How did the growth turn out when `Oc1[nH]c2ccccc2c1/C=c1/cc2c(c(-c3ccc(F)cc3)n1)=Nc1ccccc1-2` was run?
**A.** 16.3% (inactive)

**Q.** `CC(=O)c1ccc2c(c1)CCN2` was tested. Which growth did it give?
**A.** 98.1% (inactive)

**Q.** How did the growth turn out when `COc1ccc(/C=C(\C#N)n2nnc3ccccc32)cc1` was run?
**A.** 44% (inactive)

**Q.** For `CCNCCNc1cc(-c2ccc(C(=O)OC)cc2)c(C#N)c2nc3ccccc3n12`, which growth is on record?
**A.** 87.3% (inactive)
